Values joined by “and” are separate entries in the source; they are usually repeats but may differ in a detail not shown here. Identical values can stand only once. Hit rate of the full screen: of about 310,000 compounds, about 1,200 (0.39%) were called active. The rule behind the calls is not given here. A selection follows. Results with a measured potency or affinity are listed apart.
Target: Large T antigen (Simian virus 40) (UniProt P03070)
Assay: TAg ATPase/helicase activity blockers – biochemical (AID 1903)
Conditions: SV40 large T antigen ATPase/helicase inhibition assay; at 20 µM; hits give high values

Chain of Large T antigen (Simian virus 40) (P03070 whole entry, looked up): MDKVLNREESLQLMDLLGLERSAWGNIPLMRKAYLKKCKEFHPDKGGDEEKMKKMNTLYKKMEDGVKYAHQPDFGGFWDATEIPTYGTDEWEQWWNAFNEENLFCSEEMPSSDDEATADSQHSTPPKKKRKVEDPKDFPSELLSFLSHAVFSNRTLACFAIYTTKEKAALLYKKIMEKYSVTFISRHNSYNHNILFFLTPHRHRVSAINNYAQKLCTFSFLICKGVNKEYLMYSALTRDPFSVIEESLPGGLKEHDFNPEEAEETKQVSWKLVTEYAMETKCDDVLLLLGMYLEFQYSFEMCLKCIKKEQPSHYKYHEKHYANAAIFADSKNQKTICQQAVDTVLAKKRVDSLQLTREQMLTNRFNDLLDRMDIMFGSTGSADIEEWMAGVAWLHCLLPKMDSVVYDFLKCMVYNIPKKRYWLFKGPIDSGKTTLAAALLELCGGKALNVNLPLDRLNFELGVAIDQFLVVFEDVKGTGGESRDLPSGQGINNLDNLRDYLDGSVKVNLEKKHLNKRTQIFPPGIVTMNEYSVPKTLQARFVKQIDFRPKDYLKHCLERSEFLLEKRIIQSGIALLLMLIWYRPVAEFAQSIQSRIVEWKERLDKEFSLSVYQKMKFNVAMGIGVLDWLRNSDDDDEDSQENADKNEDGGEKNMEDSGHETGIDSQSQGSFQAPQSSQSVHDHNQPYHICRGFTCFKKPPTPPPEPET

inhibition, inactive:
COc1ccc(N(CC(=O)O)S(=O)(=O)c2cccnc2)cc1 9.79%
Cn1cnc(S(=O)(=O)N2CCN(C(c3ccc(F)cc3)c3ccc(F)cc3)CC2)c1 11.7%
COC(=O)c1ccc(C(=O)N2CCCC(Nc3ccc(F)c(F)c3)C2)cc1 (stereo not drawn) 13.5%
COc1cccc(NC(=S)NN=C2CCC(C(C)(C)C)CC2)c1 (stereo not drawn) 4.61%
CCOC(=O)/C(C#N)=C\c1ccc(O)c(OC)c1 36.3%
COc1cc(/C=C(\C#N)C(=O)c2c[nH]c3ccccc23)cc(OC)c1O 24.5%
N#C/C(=C\c1cccc(Cl)c1)C(=O)c1ccccc1 45.6%
N#C/C(=C/c1ccc(O)c(O)c1)C(=O)NCc1ccc(Cl)cc1 35%
O=S(=O)(c1ccc2oc3ccc(S(=O)(=O)N4CCCCC4)cc3c2c1)N1CCCCC1 -0.2%
CC1CCC(NC(=O)CNC(=O)Cc2cccc3ccccc23)CC1 (stereo not drawn) -1.39%
Cc1ccc(NCN2C(=O)C3C4C=CC(C4)C3C2=O)cc1 (stereo not drawn) 5.54%
O=C1C2C3C=CC(C3)C2C(=O)N1CNc1ccc(O)cc1 (stereo not drawn) 37.4%
CCN(CC)C(=O)COc1ccc2c(-c3ccc(OC)cc3)cc(=O)oc2c1 11.6%
Oc1ccc(/C=N/Nc2cc(N3CCCC3)nc(N3CCCC3)n2)cc1O 42%
Oc1cccc(/C=N/Nc2cc(N3CCOCC3)nc(N3CCOCC3)n2)c1 -5.16%
CCOc1ccc(/C=C2\SC(=S)N(NS(=O)(=O)c3ccc(C)cc3)C2=O)cc1OC 31.2%
CCOc1cc(/C=C2\SC(=S)N(NS(=O)(=O)c3ccccc3)C2=O)ccc1O 38.4%
CCOc1cc(/C=C2\SC(=S)N(NC(=O)c3cccnc3)C2=O)ccc1O 33.1%
COc1cc(/C=C2\SC(=S)N(NC(=O)c3ccncc3)C2=O)ccc1O 31.8%
COc1cc(/C=C2\SC(=S)N(NS(=O)(=O)c3ccccc3)C2=O)cc(OC)c1OC 11.2%
COc1cc(/C=C2\SC(=S)N(NS(=O)(=O)c3ccc(C)cc3)C2=O)cc(OC)c1OC 20.8%
CCCCNC(=O)C1CCCN1C(=O)Nc1ccccc1 (stereo not drawn) 4.68%
C=CCOCCN1C(=O)C2C3C=CC(C2C1=O)C1C2C(=O)N(CCOCC=C)C(=O)C2C31 (stereo not drawn) 7.04%
O=C(CSc1ccc(F)cc1)NNC(=O)c1ccccc1Br 7.8%
COc1ccc(CCN=C(N)NS(=O)(=O)c2ccc(C)c(C)c2)cc1 23.6%
CCOc1cc(C(=O)N2CCC3(CC2)NCCc2[nH]cnc23)cc(OCC)c1OCC 8.46%
O=C(OCc1ccc(Br)cc1)c1cnc(Cl)c(Cl)c1 6.01%
COCCNC(=O)c1ccc(C2SCC(=O)N2CCc2ccccc2)cc1 (stereo not drawn) 2.84%
COc1cccc(NC(=O)C2Cc3ccccc3CN2C(=O)c2ccco2)c1 (stereo not drawn) 10.4%
CCOc1ccc(N(CC(=O)NCc2ccccc2)C(=O)Cn2nnc(-c3ccc(C)o3)n2)cc1 3.98%
COc1ccc2cc3[n+](cc2c1OC)CCc1cc2c(cc1-3)OCO2 13.6% and 21.3%
COc1cc2c(cc1OC)-c1cc3ccc(OC)c(OC)c3c[n+]1CC2 10.3%
CCC1(CC)Cc2ccccc2C2=C(C(=O)N3CCCCC3)C(=O)C(=O)N21 3.53%
CSc1ccc(-c2nc(CSCC(=O)NCCCN3CCCC3=O)c(C)o2)cc1 8.19%
Cc1nsc(Nc2ccccc2)c1C#N 11.3%
FC(F)(F)c1ccccc1Nc1nccs1 3.87%
CCOC(=O)CC(NC(=O)CCc1c(C)nc2nc(C)nn2c1C)c1ccc(C)cc1 (stereo not drawn) 1.45%
CC(Oc1ccc2c(c1)oc(=O)c1ccccc12)C(=O)NCCN1CCOCC1 (stereo not drawn) 4.69%
O=C(CSc1ccc(Cl)cc1)NNC(=O)c1cccnc1 28.6%
O=c1nccc(N/N=C/c2ccccc2)[nH]1 2.59%
C#CCOCCOCCOCCNc1nc(N2CCN(C(=O)CCCCCCCCCCNC(=O)[C@H](CCCCN)n3cc(CCO)nn3)CC2)nc(N2CCN(C(=O)CCCCCCCCCCNC(=O)[C@H](CCCN=C(N)N)n3cc(C[C@@H](C)CC)nn3)CC2)n1 30.2%
C#CCOCCOCCOCCNc1nc(N2CCN(C(=O)CCCCCCCCCCNC(=O)[C@H](CO)n3cc(CCCCCN)nn3)CC2)nc(N2CCN(C(=O)CCCCCCCCCCNC(=O)[C@H](CCCN=C(N)N)n3cc(C[C@@H](C)CC)nn3)CC2)n1 36.3%
C#CCOCCOCCOCCNc1nc(N2CCN(C(=O)CCCCCCCCCCNC(=O)[C@H](CO)n3cc(CCCSC)nn3)CC2)nc(N2CCN(C(=O)CCCCCCCCCCNC(=O)[C@H](CCCN=C(N)N)n3cc(C[C@@H](C)CC)nn3)CC2)n1 20.2%
C#CCOCCOCCOCCNc1nc(N2CCN(C(=O)CCCCCCCCCCNC(=O)[C@H]([C@@H](C)CC)n3cc(CCCCN=C(N)N)nn3)CC2)nc(N2CCN(C(=O)CCCCCCCCCCNC(=O)[C@H](CO)n3cc(CCCCCN)nn3)CC2)n1 28.3%
C#CCOCCOCCOCCNc1nc(N2CCN(C(=O)CCCCCCCCCCNC(=O)[C@H](CCCCN)n3cc(CCCC(=O)O)nn3)CC2)nc(N2CCN(C(=O)CCCCCCCCCCNC(=O)[C@H](CCCN=C(N)N)n3cc(C[C@@H](C)CC)nn3)CC2)n1 15.3%
C#CCOCCOCCOCCNc1nc(N2CCN(C(=O)CCCCCCCCCCNC(=O)[C@@H](CCSC)n3cc(CCO)nn3)CC2)nc(N2CCN(C(=O)CCCCCCCCCCNC(=O)[C@H]([C@@H](C)CC)n3cc(CCCCN=C(N)N)nn3)CC2)n1 5%
C#CCOCCOCCOCCNc1nc(N2CCN(C(=O)CCCCCCCCCCNC(=O)[C@H](CCCCN)n3cc(CCO)nn3)CC2)nc(N2CCN(C(=O)CCCCCCCCCCNC(=O)[C@H](CCCCN)n3cc(C[C@@H](C)CC)nn3)CC2)n1 22.1%
C#CCOCCOCCOCCNc1nc(N2CCN(C(=O)CCCCCCCCCCNC(=O)[C@H](CCCCN)n3cc(C[C@@H](C)CC)nn3)CC2)nc(N2CCN(C(=O)CCCCCCCCCCNC(=O)[C@H](CCCN=C(N)N)n3cc(C[C@@H](C)CC)nn3)CC2)n1 35.8%
